Results: PubChem BioAssay (NCI)
This is part of a sample that, as a whole, favours compounds with a hit. Of some 79,000 tested, about 15% had one in any assay. Unmarked numbers belong to inactive results. Active and inactive are the calls of the source. Rule as the data show it: active = growth inhibition above about 70%; inactive = the rest. Where a SMILES comes first, the peptide text is derived from it. [ ]: non-standard residue; d: D form. ξ: configuration not given here. ξD = NC(CC(=O)O)C(=O)O

Assay: NCI Yeast Anticancer Drug Screen. Data for the rad50 strain (AID 155);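 also: 0% = growth of vehicle-only cultures of the same strain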
Settings: S. cerevisiae rad50 strain growth inhibition; at 50.0 µM; hits give high values
Outline: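 Cells are treated with compound, grown, and their growth is then scored against vehicle-only cultures of the same repair-deficient yeast strain.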

Compound	growth inhibition
COC(=O)c1nc(=S)[nH]c(C(=O)OC)c1C(=O)c1ccc(Cl)c(Cl)c1	99.5% (active)
NC(=Nc1nc(-c2ccccn2)cc2ccccc12)c1ccccn1	77.2% (active)
Cc1nc(Sc2nc3ccc([N+](=O)[O-])cc3s2)sc1C	88.2% (active)
NC(=S)Nc1ccc2c(c1)Cc1ccccc1-2	64.5%
CN(C)CCN(C)CC(C)(C)C(=O)/C=C/c1ccc(Cl)c(Cl)c1	96.8% (active)
CCCCCCCCCCCCCCCc1ccc(C(=O)C[n+]2ccccc2)cc1	85.8% (active)
O=C(CCl)N(c1ccccc1)c1ccccc1	89.7% (active)
CCOC(=O)C1=C(C(=O)c2ccccc2)C(c2cccc([N+](=O)[O-])c2)C(C(=O)c2ccccc2)=C(C(=O)OCC)N1	56.2%
CCN1CCCC(Nc2cc(C)nc(/N=C(/N)Nc3ccc(Cl)c(Cl)c3)n2)C1 (centres undefined)	90% (active)
CCc1cnc2ccccc2c1/C=C/c1ccc(N(C)C)cc1	98.4% (active)
O=[N+]([O-])c1ccc2c(c1)Cc1ccccc1-2	63.5%
Fc1ccc(NCCS)cc1	85.2% (active)
CCCCC(C=O)(C=C=C(C)C)CC (centres undefined)	51.4%
CN(C)c1ccc(/C=C/c2cc[n+](C)c(/C=C/c3ccc(N(C)C)cc3)c2)cc1	91% (active)
COc1cc([C@@H]2c3cc4c(cc3[C@H](OC3OC5COC(c6ccccc6)OC5C(O)C3O)[C@H]3COC(=O)[C@H]23)OCO4)cc(OC)c1OC (some centres undefined)	81.3% (active)
OC(c1cc(-c2ccc(Cl)cc2)nc2c(Cl)cccc12)C1CCCCN1 (centres undefined)	99.8% (active)
CSc1nc(C)c(C(=O)CCN2CCN(c3ccccn3)CC2)s1	86.8% (active)
Cc1cc(C(=O)c2ccc(Cl)cc2)ccc1O	72.4% (active)
O=C(c1ccccc1)C(Br)C(Br)c1ccccc1 (centres undefined)	97.7% (active)
CCCCCCN(CCCCCC)CCCNc1nccc2ccccc12	78.5% (active)

Compound	growth inhibition
CCCCCCCCCCCC[S+](C)CC(=O)[O-] (centres undefined)	23.2%
COC(=O)C(=[N+]=[N-])C(=O)c1ccc([N+](=O)[O-])o1	56.1%
Cc1c(O)ccc(SC#N)c1C	88.5% (active)
Oc1c(Cl)cc(Cl)cc1C(c1cc(Cl)cc(Cl)c1O)C(Cl)(Cl)Cl	99% (active)
CCCCCCCCCCCCNCCCc1ccccc1	98.1% (active)
Nc1ccc(C(=O)/C=C/c2ccccc2)cc1	67.8%
NCC(=O)NC(CC(=O)O)C(=O)O (centres undefined) (H-Gly-[ξD]-OH)	12.7%
CN(C)c1ccc(C(=C2C=CC(=[N+](C)C)C=C2)c2ccc(N(C)C)cc2)cc1	94.9% (active)
O=C1c2ccccc2Cc2cccc(Cl)c21	88.5% (active)
O=C/C=C/c1ccc([N+](=O)[O-])cc1	80.4% (active)
O=C1c2ccccc2C(=O)c2c(O)c(Cl)cc(O)c21	15.9%
CN1CSC(=S)N(Cc2ccccc2)C1	73.6% (active)
CC(O)C(O)C(O)C(O)C(O)C(=O)NNc1ccccc1 (centres undefined)	44%
Cn1c(COC(=O)NC2CCCCC2)c(COC(=O)NC2CCCCC2)c2ccc3cc(Cl)c(Cl)cc3c21	18.1%
NC(=S)N/N=C\c1nccc2c(N)cccc12	61.4%
Oc1cc(Cl)ccc1Cc1ccc(Cl)cc1O	99.8% (active)
CCCCCCCCCCCC(=O)OC(C)C(=O)NCCCC (centres undefined)	-18.2%
CCC(=O)c1cc([N+](=O)[O-])c(Br)s1	99.7% (active)
OC(Cc1cc(CC(O)(C(F)(F)F)C(F)(F)F)nc(CC(O)(C(F)(F)F)C(F)(F)F)c1)(C(F)(F)F)C(F)(F)F	99.5% (active)
